Values joined by “and” are separate entries in the source; they are usually repeats but may differ in a detail not shown here. Equal entries are not always repeated. Inconclusive results are not listed. Where a call stands in place of a potency, no number is given. Active and inactive are the calls of the source. Unless noted, calls come from the whole dose curve; as a rule, active = well fitted curve in the direction sought with a large enough effect; inconclusive = small, poorly fitted or top-dose-only effect, or another doubt; inactive = no such curve, though single readings can be large; an effect the other way counts as inactive or inconclusive.
Experiments:
[1] = biological target: D(1A) dopamine receptor (Homo sapiens) (UniProt P21728); assay: HTS Assay for Allosteric Agonists of the Human D1 Dopamine Receptor: Primary Screen for Potentiators (AID 488982)
Chain of D(1A) dopamine receptor (Homo sapiens) (P21728 whole entry, looked up): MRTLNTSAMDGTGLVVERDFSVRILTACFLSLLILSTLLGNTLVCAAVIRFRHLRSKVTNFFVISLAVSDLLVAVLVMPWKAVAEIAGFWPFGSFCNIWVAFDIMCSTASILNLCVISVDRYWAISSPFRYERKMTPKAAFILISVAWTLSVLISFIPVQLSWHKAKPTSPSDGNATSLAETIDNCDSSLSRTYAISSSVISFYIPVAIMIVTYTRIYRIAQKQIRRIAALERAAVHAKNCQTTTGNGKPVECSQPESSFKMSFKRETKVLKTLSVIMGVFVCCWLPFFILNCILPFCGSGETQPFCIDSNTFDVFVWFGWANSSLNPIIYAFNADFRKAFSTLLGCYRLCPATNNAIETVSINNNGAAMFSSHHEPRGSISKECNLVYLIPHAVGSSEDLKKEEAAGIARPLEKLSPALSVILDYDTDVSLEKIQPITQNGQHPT
Summary of the method: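 Tetracycline-induced HEK293 Trex D1 cells with forced coupling to calcium, loaded with no-wash calcium dye; kinetic fluorescence read 180 s after compound addition for agonism, then a further 180 s after an EC20 dopamine challenge for potentiation.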

[2] = biological target: D(1A) dopamine receptor (Homo sapiens) (UniProt P21728); assay: HTS Assay for Allosteric Agonists of the Human D1 Dopamine Receptor: Primary Screen for Antagonists (AID 488983);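 note: calcium flux response to an EC80 dopamine challenge measured with no-wash dye; nearly all actives have a fitted effect of over 65% in size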
Summary of the method: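 Calcium-flux read-out in inducible HEK293 T-REx cells expressing D1, dye-loaded 30–90 min at room temperature. Kinetic reads: 180 s after compound (agonist phase), then 180 s after an EC80 dopamine challenge.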

[3] = biological target: ATP-dependent 6-phosphofructokinase (Trypanosoma brucei brucei) (UniProt O15648); assay: qHTS Assay to Find Inhibitors of T. brucei phosphofructokinase: hit validation (AID 492961);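 note: luminescence reports ADP formed as PFK phosphorylates fructose-6-phosphate with ATP; series mostly up to about 51 µM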
Summary of the method: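 Inhibition of parasite PFK is measured as reduced ADP formation, quantified via luciferase after ATP depletion. Assay used 0.1 mM ATP, 0.5 mM F6P, 1.25 nM enzyme, 45 min incubation.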

[4] = Validation screen for small molecules that induce genotoxicity in human embryonic kidney (HEK293T) cells expressing luciferase-tagged ELG1 (AID 493106)
Summary of the method: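 ELG1-luciferase reporter readout (ONE-Glo, 30 min, room temperature) after 16 hr compound treatment at 37 °C of HEK293T cells at 2,000 per well. Rising luminescence flags genotoxic stress.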

[5] = biological target: ATPase family AAA domain-containing protein 5 (Homo sapiens) (UniProt Q96QE3); assay: Validation screen for small molecules that inhibit ELG1-dependent DNA repair in human embryonic kidney (HEK293T) cells expressing luciferase-tagged ELG1 (AID 493107); note: nearly all actives have a fitted effect of over 70% in size; note: potency is the fitted concentration of half-maximal effect
Chain of ATPase family AAA domain-containing protein 5 (Homo sapiens) (Q96QE3 whole entry, looked up, the tested form may be a part): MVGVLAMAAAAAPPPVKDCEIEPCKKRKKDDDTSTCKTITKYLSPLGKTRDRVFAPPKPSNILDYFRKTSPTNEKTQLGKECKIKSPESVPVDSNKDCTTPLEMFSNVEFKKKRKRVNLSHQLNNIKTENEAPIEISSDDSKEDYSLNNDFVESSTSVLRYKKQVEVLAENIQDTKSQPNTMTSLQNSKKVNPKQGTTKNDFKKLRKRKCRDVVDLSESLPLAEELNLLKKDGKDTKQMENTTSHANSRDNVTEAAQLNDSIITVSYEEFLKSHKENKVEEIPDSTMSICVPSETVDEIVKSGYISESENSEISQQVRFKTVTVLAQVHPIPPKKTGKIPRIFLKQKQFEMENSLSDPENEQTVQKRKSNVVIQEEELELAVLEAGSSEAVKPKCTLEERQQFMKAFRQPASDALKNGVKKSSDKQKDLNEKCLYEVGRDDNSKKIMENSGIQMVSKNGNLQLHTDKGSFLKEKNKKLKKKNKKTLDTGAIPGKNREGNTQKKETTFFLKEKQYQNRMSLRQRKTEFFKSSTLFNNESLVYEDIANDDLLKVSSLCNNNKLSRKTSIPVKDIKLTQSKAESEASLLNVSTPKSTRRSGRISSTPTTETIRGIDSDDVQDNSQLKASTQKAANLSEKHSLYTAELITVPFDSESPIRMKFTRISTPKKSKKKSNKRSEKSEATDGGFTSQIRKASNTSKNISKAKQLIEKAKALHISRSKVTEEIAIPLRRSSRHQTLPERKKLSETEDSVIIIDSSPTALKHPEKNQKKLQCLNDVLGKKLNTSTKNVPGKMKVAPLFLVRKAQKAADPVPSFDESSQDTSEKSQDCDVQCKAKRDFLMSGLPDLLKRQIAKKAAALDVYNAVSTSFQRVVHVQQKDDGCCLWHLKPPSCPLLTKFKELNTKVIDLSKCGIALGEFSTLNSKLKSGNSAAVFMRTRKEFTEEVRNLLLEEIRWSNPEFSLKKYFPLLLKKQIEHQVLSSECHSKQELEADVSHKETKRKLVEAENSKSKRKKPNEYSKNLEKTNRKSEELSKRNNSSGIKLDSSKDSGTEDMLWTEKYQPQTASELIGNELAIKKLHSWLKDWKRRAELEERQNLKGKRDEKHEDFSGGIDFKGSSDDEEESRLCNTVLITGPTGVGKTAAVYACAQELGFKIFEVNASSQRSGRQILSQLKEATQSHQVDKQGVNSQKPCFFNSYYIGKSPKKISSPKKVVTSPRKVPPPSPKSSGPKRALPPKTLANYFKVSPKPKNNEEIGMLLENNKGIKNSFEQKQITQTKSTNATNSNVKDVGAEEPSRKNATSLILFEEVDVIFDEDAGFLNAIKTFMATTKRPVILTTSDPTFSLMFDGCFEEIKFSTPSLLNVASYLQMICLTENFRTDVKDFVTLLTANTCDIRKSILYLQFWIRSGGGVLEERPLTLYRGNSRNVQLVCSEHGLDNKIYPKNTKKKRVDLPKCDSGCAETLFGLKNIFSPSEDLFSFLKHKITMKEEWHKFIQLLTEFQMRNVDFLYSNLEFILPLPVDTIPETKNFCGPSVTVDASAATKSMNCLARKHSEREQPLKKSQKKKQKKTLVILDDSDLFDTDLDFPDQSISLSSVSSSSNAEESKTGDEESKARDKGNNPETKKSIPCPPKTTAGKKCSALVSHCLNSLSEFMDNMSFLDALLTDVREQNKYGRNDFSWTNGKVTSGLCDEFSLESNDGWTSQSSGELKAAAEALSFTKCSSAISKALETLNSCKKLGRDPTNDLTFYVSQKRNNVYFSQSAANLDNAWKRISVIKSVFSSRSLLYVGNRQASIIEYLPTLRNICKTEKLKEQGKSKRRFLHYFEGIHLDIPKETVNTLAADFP
Summary of the method: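 Luciferase read-out, ONE-Glo, 30 min at room temperature, follows 16 h co-exposure at 37 C of compound and the DNA-damaging agent 5-fluorouridine. Cells: HEK293T with ELG1-luciferase fusion, 2,000 per well, DMSO as vehicle.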

[6] = biological target: Thyrotropin-releasing hormone receptor (Homo sapiens) (UniProt P34981); assay: qHTS for Small Molecule Agonists and Allosteric Enhancers of Human TRH Receptor: Validation Screen for Agonists (AID 493127;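 active = calcium activation more than 3 SD above the typical response in the agonist read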;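 note: intracellular calcium rise by fluo-8 fluorescence before TRH EC20 addition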); details: TRH receptor agonist cell assay; at 2 µM; stronger effect = higher value
Chain of Thyrotropin-releasing hormone receptor (Homo sapiens) (P34981 whole entry, looked up): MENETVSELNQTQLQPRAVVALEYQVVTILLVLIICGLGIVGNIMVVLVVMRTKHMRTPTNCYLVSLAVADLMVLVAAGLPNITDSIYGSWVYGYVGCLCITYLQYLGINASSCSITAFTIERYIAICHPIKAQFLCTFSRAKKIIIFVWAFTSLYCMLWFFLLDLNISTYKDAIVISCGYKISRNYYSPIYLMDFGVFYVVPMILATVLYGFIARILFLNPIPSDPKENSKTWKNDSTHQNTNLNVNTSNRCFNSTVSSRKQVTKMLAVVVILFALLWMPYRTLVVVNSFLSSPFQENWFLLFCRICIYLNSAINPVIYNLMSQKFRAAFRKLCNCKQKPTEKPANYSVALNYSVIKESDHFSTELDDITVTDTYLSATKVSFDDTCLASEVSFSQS
Summary of the method: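 Compound-evoked intracellular calcium release in fluo-8-loaded TRHR cells, read kinetically on FDSS (Ex 480/Em 530, 1 s/cycle) after 23 nL pintool transfer. Agonist phase preceded 10 nM TRH EC20 addition.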

[7] = Nrf2 qHTS screen for inhibitors: Validation (AID 493153; active = well fitted inhibition curve with a large enough effect in the main read-out, with a control signal flat, not every such curve was filed as active); details: viability change: measured here: cytotoxicity max response
Summary of the method: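 Concentration-response on A549 ARE_Fluc reporter cells exposed 18-24 h at 37 C, 5% CO2. Cytotoxicity read first by CellTiter-Fluor fluorescence (Ex 405/Em 525), then Nrf2 inhibition by BugLite luminescence after 15 min.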

[8] = qHTS for Inhibitors of Cell Surface uPA Generation: Validation Assay (AID 493164);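 note: RAW 264.7 macrophage cells exposed to compound for 18 h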
Summary of the method: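 ATP-Lite luminescence read-out: ATP remains high when uPA activity-dependent LF translocation into the cytoplasm is blocked. RAW 264.7 cells, 18 h compound exposure at 37 C; 7-point titration, 2.45 nM to 38.3 uM final.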

[9] = biological target: Galactokinase (Homo sapiens) (UniProt P51570); assay: qHTS Validation Assay for Inhibitors of Human Galactokinase (GALK) (AID 493189)
Chain of Galactokinase (Homo sapiens) (P51570 whole entry, looked up): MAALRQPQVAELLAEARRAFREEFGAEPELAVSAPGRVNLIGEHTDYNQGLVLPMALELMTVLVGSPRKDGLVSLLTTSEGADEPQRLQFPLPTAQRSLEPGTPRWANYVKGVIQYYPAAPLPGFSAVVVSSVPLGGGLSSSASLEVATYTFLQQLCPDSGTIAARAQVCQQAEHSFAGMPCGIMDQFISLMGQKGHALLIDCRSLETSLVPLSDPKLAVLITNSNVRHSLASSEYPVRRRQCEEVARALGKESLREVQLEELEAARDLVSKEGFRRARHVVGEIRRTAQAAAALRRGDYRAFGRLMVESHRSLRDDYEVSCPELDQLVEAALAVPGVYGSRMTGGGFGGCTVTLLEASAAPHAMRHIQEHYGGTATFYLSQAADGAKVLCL
Summary of the method: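 GALK (5 nM) with 35 uM ATP and 100 uM galactose in HEPES pH 8.0 with MgCl2, NaCl, DTT and BSA. Reaction ran 1 h at room temperature. Residual ATP read by Kinase-Glo Plus luminescence.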

[10] = Validation screen for small molecules that induce DNA re-replication in SW480 colon adenocarcinoma cells (AID 504364)
Summary of the method: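 Image-based DNA content read-out: Hoechst stain 40 min, total nuclear fluorescence intensity (ex 405 nm, em 500-530 nm) after 48 h compound exposure of 250 SW480 cells/well at 37 C, 5% CO2, versus DMSO vehicle.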

[11] = biological target: Phosphoglycerate kinase, glycosomal (Trypanosoma brucei brucei) (UniProt P07378); assay: qHTS Validation Assay to Find Inhibitors of Phosphoglycerate Kinase (AID 504547)
Chain of Phosphoglycerate kinase, glycosomal (Trypanosoma brucei brucei) (P07378 whole entry, looked up): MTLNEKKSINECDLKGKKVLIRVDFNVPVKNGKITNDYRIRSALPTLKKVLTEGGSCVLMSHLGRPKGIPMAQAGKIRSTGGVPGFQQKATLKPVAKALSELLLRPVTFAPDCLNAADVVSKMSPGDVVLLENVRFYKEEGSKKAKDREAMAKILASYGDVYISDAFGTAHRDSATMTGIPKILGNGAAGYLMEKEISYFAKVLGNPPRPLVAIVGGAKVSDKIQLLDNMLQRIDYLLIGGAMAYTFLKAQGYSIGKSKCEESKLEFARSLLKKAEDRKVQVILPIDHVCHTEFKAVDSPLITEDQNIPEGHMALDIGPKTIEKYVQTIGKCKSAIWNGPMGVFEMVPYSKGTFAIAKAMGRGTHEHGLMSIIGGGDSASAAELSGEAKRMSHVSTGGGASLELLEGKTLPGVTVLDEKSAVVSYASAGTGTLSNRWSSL
Summary of the method: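 Compounds are pinned into the substrate/PGK mixture, and GAPDH (100nM final) is added to start the reaction by producing 1,3-BPG. After 60 minutes at room temperature, Kinase-Glo Plus is added and luminescence is measured 10 minutes later.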

[12] = biological target: phosphoglycerate mutase (Leishmania major) (UniProt Q4Q090); assay: qHTS Validation Assay to Find Inhibitors of Phosphoglycerate Mutase (AID 504548);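 note: end-point luminescence from Kinase-GloPlus after the PGAM reaction; series mostly up to about 58 µM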
Chain of phosphoglycerate mutase (Leishmania major) (Q4Q090 1-553): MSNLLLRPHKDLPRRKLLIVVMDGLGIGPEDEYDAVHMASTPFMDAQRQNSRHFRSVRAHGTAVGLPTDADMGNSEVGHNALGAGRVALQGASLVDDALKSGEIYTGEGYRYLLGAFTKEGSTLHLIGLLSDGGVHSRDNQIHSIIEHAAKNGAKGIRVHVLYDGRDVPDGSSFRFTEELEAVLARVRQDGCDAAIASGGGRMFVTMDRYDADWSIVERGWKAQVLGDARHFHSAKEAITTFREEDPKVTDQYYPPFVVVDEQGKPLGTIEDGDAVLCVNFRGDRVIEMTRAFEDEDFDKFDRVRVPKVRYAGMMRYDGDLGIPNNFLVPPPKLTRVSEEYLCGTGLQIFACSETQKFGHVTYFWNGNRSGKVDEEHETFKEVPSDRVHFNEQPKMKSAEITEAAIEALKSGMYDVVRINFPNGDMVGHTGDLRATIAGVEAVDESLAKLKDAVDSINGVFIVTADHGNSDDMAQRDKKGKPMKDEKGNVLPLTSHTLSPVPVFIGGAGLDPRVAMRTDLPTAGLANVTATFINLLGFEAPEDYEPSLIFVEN
Summary of the method: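 Inhibition of L. major PGAM was assessed by Kinase-GloPlus luminescence following a 45-minute room-temperature reaction with enzyme at 1.25nM final.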

[13] = Inducers of the Endoplasmic Reticulum Stress Response (ERSR) in human glioma: Validation (AID 504836)
Summary of the method: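 Stably transfected U87-MG glioma cells carrying a GRP78-based luciferase sensor; 16 h compound incubation. Luminescence end-point read 10 min after Bright-Glo addition at room temperature.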

[14] = qHTS for Inhibitors of ATXN expression: Validation of Cytotoxic Assay (AID 588349)
Summary of the method: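 Cytotoxicity counter-screen: ATP-based luminescent viability (CellTiter Glo) after 72 hr exposure of HEK293 cells to a compound titration at 37 degrees C.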

[15] = qHTS for Inhibitors of ATXN expression: Validation (AID 588378); note: series mostly up to about 57 µM; nearly all actives have a fitted effect of over 75% in size
Summary of the method: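 HEK293 cells carrying ATXN2-firefly luciferase reporter, treated with compound 24 h at 37 °C. Viability read first by CellTiter-Fluor (405/525 nm), then reporter expression by Bright-Glo luminescence; controls were a known ATXN2 expression inhibitor and a luciferase inhibitor.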

[16] = biological target: Peptidyl-prolyl cis-trans isomerase NIMA-interacting 1 (Homo sapiens) (UniProt Q13526); assay: qHTS Validation Assay to Find Inhibitors of Pin1 (AID 504536; active = well fitted inhibition curve with a large enough effect in the polarisation, with a control signal flat, not every such curve was filed as active; the % refers to the polarisation)
Chain of Peptidyl-prolyl cis-trans isomerase NIMA-interacting 1 (Homo sapiens) (Q13526 whole entry, looked up): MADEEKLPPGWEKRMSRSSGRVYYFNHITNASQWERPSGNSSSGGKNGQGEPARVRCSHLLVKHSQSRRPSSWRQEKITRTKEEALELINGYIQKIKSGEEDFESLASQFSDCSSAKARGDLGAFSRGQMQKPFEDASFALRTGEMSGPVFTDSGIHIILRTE
Summary of the method: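 Fluorescence polarization competition: compounds (titration) displace HiFluor-488-labeled Pin1-1b peptide from Pin1 (0.3 uM final) in pH 7.5 HEPES buffer with DTT, 10 min at room temperature; %Activity normalized to no-enzyme wells, curves fitted.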

[17] = biological target: Ubiquitin carboxyl-terminal hydrolase 1 (Homo sapiens) (UniProt O94782); assay: Inhibitors of USP1/UAF1: Pilot qHTS (AID 504865);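 note: rhodamine fluorescence freed from ubiquitin-rhodamine substrate followed over time; top concentration of the series differs between compounds; nearly all actives have a fitted effect of over 35% in size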
Summary of the method: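 USP1/UAF1 complex at 1 nM preincubated 15 min at room temperature with compound, then Ub-Rho substrate added at 150 nM final. Fluorescence (480/540 nm) read kinetically in 50 mM HEPES pH 7.8, 0.5 mM EDTA, 1 mM TCEP, 0.1 mg/ml BSA, 0.01% Tween-20.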

[18] = biological target: DNA dC->dU-editing enzyme APOBEC-3G (Homo sapiens) (UniProt Q9HC16); assay: qHTS for inhibitors of Vif-A3G interactions: Validation (AID 588379)
Chain of DNA dC->dU-editing enzyme APOBEC-3G (Homo sapiens) (Q9HC16 whole entry, looked up): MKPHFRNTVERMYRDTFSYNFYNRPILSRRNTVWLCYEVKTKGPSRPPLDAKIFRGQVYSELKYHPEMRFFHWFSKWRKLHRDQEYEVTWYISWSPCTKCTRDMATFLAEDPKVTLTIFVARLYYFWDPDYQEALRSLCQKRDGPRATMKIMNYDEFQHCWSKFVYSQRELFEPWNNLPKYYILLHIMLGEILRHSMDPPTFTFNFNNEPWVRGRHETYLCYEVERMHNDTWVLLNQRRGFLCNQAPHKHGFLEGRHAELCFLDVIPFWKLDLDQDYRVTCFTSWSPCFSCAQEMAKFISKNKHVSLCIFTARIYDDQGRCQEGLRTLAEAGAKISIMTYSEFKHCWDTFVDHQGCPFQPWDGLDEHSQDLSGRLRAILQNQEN
Summary of the method: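 Yellow fluorescence (Ex 488, Em 500-530) of Vif-coexpressing HeLa A3G-eYFP cells, scanned by Acumen cytometer, reports blocked A3G degradation. Cells plated at 700/well overnight at 37 deg C before compound addition, then a further overnight compound incubation at 37 deg C.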

Row | SMILES | outcome [1] | Potency [2] | Potency [3] | outcome [4] | Potency [5] | activation [6] | outcome [7] | viability change [7] | outcome [8] | outcome [9] | outcome [10] | outcome [11] | outcome [12] | Potency [13] | outcome [14] | Potency [15] | outcome [16] | Potency [17] | outcome [18]
1 | CCCN1CCC[C@H](c2cccc(O)c2)C1 | inactive | inactive | inactive | inactive | inactive | 2.19% (inactive) | inactive | 1.24% | inactive | inactive | inactive | inactive | inactive | inactive | inactive | inactive |  |  | 
2 | CC(=O)NCCc1c[nH]c2ccccc12 | inactive | inactive |  | inactive | inactive | 0.375% (inactive) | inactive | 1% | inactive | inactive | inactive | inactive | inactive | inactive | inactive | inactive | inactive | inactive | inactive
3 | CC(C)NC(C)Cc1ccc(I)cc1 (stereo not given) | inactive | inactive | inactive | inactive | inactive | 2.38% (inactive) | inactive | 2.82% | inactive | inactive | inactive | inactive | inactive | inactive | inactive |  | inactive | inactive | 
4 | NCc1cc(=O)[nH]o1 | inactive | inactive |  | inactive | inactive | -4.19% (inactive) | inactive | 4.87% | inactive | inactive | inactive | inactive | inactive | inactive | inactive | inactive | inactive |  | inactive
5 | O=C(Cc1ccc(Cl)c(Cl)c1)N1CCCCC1CN1CCCC1 (stereo not given) | inactive | inactive |  | inactive | inactive | 1.12% (inactive) | inactive | 7.56% | inactive | inactive | inactive | inactive | inactive | inactive |  |  | inactive | inactive | 
6 | NC(CCP(=O)(O)O)C(=O)O (stereo not given) | inactive | inactive |  | inactive | inactive | -3% (inactive) | inactive | 2.18% | inactive | inactive | inactive | inactive | inactive | inactive | inactive | inactive | inactive |  | 
7 | CC(Cc1ccc(O)cc1)NCC(O)c1cc(O)cc(O)c1 (stereo not given) | inactive | inactive |  | inactive | inactive | 0.688% (inactive) | inactive | -4.39% | inactive | inactive | inactive | inactive | inactive | inactive | inactive | inactive | inactive |  | 
8 | COc1cc(C(O)CN)ccc1O (stereo not given) | inactive | inactive |  | inactive | inactive | 0.375% (inactive) | inactive | -5.73% | inactive | inactive | inactive | inactive | inactive | inactive | inactive | inactive | inactive | inactive | 
9 | NC(CP(=O)(O)O)C(=O)O (stereo not given) | inactive | inactive |  | inactive | inactive | -3.19% (inactive) | inactive | -2.21% | inactive | inactive | inactive | inactive | inactive | inactive | inactive | inactive | inactive |  | 
10 | Cc1nccc2c1[nH]c1ccccc12 | inactive | inactive |  | inactive | 9.2 µM (active) | 0.938% (inactive) | inactive | 6.29% | inactive | inactive | inactive | inactive | inactive | inactive | inactive | inactive | inactive | inactive | inactive
11 | Oc1ccc2c3c1O[C@H]1c4[nH]c5c(c4C[C@@]4(O)[C@@H](C2)N(CC2CC2)CC[C@]314)C[C@@]1(O)[C@H]2Cc3ccc(O)c4c3[C@@]1(CCN2CC1CC1)[C@H]5O4 | inactive | inactive |  | inactive | inactive | 0.625% (inactive) | inactive | 0% | inactive | inactive | inactive | inactive | inactive | inactive |  | inactive | inactive | inactive | 
12 | Cn1cnc(CCN)c1 | inactive | inactive |  | inactive | inactive | 0.562% (inactive) | inactive | -10.2% | inactive | inactive | inactive | inactive | inactive | inactive | inactive | inactive | inactive |  | 
13 | CCCN1CCO[C@@H]2c3cc(O)ccc3OC[C@H]21 | inactive | inactive |  | inactive | inactive | 1.06% (inactive) and 0% (inactive) | inactive | -0.639% and -4.02% | inactive | inactive | inactive | inactive | inactive | inactive | inactive | inactive | inactive | inactive | 
